Screening data (PubChem)
Shown are actives, neighbours in structure and some others; about 6.2% of the full set was active somewhere.
RORg inh – ROR gamma (mouse) transcription inhibition. Drosophila S2 Gal4-RORgamma UAS-luciferase reporter, 20 h. Potency, µM (titrated, usually from 53.6 µM), without a hit: at the top dose activity change, negative = inhibition, usual class: inhibitors. 310,000 tested, 5.4% active. AID 2551; further: nearly all actives have a fitted effect of over 60% in size
Target sequence (P51450 whole entry, looked up, the tested form may be a part): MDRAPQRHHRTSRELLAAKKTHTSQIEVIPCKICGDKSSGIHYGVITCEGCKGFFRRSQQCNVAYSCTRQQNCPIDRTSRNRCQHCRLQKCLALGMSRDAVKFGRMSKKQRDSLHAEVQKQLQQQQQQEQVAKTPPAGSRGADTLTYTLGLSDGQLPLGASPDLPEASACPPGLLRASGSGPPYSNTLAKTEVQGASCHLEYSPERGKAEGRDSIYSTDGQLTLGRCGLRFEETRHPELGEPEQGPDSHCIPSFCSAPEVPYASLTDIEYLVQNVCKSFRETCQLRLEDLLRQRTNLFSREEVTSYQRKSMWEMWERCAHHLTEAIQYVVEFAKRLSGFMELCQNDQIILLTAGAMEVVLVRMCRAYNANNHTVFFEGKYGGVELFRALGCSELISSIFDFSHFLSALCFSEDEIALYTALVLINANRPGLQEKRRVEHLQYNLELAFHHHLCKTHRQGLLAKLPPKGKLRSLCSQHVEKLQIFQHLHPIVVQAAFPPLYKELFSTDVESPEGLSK
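A Gal4/UAS one-hybrid system in insect cells: metallothionein-promoter Gal4–ROR gamma fusion plus Photinus luciferase reporter. Copper sulfate 700 uM final, 20 hr ambient incubation, luminescent detection after 10 min with reagent.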
KinaseGlo FLuc – blocks Kinase-Glo luciferase, a counter-screen artifact; Q27757; Kinase-Glo luciferase, ATP luminescence, 8 min; Potency, µM (doses to about 38.3 µM), inactives show top-dose activity change, negative = inhibition, usual class: inhibitors; 200,000 tested, 0.28% active; further: nearly all actives have a fitted effect of over 60% in size
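Inhibition of Kinase-Glo luciferase light generation was assessed at 10 uM ATP in pH 7.2 imidazole buffer, with luminescence measured after eight minutes at ambient temperature.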
VP16 counter – Gal4-VP16 reporter inhibition counter-screen. Potency, µM (doses to about 53.6 µM), inactives show at the top dose activity, negative = inhibition, most hits filed as inhibitors. 310,000 tested, 3.5% active. AID 2546. Drosophila S2 Gal4-VP16 UAS-luciferase, luminescence, 20 h;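 further: Gal4-VP16 expression switched on by copper sulfate through the metallothionein promoter; nearly all actives have a fitted effect of over 50% in size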
An asterisk follows results filed as active; [ ] = another dose, or the depositor's remark. The call rests on the fitted dose curve; in most records, active means well fitted curve in the direction sought with a large enough effect; inconclusive means small, poorly fitted or top-dose-only effect, or another doubt; inactive means no such curve, though single readings can be large; an effect the other way counts as inactive or inconclusive. On the % scale 0 is the no-effect control and ±100 the full control effect; potency means the concentration at half of the fitted maximal effect.

`C=CC(C)(C)c1[nH]c2ccccc2c1C1=C(O)C(=O)C(c2c[nH]c3c(CC=C(C)C)cccc23)=C(O)C1=O` gave RORg inh 3%, KinaseGlo FLuc 1% and VP16 counter inconclusive.
CC(C)Nc1nc(NC(C)C)nc(N(C)N)n1 was read as RORg inh -1%, KinaseGlo FLuc -2% and VP16 counter 9%.
O=C(Nc1ccc(N2CCOCC2)c(Cl)c1)c1cccnc1 was read as RORg inh 12%, KinaseGlo FLuc 0% and VP16 counter 17%.
For O=C(O)c1oc2ccccc2c1CSCc1ccccc1 the results were RORg inh 28%, KinaseGlo FLuc 1% and VP16 counter -3%.
`S=C(Nc1ccc(Cl)cc1)N1CCCCC1` gave RORg inh 10µM*, KinaseGlo FLuc 0% and VP16 counter inconclusive.
CCCCC(=O)N/C(N)=N/c1nc2ccccc2o1 was read as RORg inh inconclusive and VP16 counter -12%.
Cc1ccsc1C(=O)Nc1nnc(-c2ccco2)o1 was read as RORg inh 0.28µM*, KinaseGlo FLuc -4% and VP16 counter inconclusive.
`Cc1cc(C)n2nc(C(=O)N/N=C/c3cccc(Cl)c3)nc2n1` gave RORg inh 5% and VP16 counter 1%.
CCOc1ccccc1NC(=O)c1cccc(NC(=O)C2CCCC2)c1 was read as RORg inh 49% and VP16 counter -6%.
`CC(=O)OC[C@@H]1O[C@@H](O/N=C2/C[C@@H](O)[C@@H](O)[C@@H]3[C@@H]4C(=O)N([C@@H](C)c5ccccc5)C(=O)[C@H]4CC[C@H]23)[C@H](OC(C)=O)[C@H](OC(C)=O)[C@@H]1OC(C)=O` gave RORg inh 8%[10 µM] and VP16 counter 1%[10 µM].
Cc1cc(C)c2c(NC(=S)NC(=O)c3ccccc3)n[nH]c2n1 was read as RORg inh 5.6µM*, KinaseGlo FLuc 3% and VP16 counter inconclusive.
For S=c1[nH]nc(Cc2ccccc2)n1Cc1ccco1 the results were RORg inh 14µM*, KinaseGlo FLuc 5% and VP16 counter 13µM*.
For NNC(=O)c1[nH]c2ccc([N+](=O)[O-])cc2c1-c1ccccc1 the results were RORg inh -20% and VP16 counter -5%.
`O=C(c1ccco1)N1CCC2(CC1)CCN(c1ccc(-c3ccccc3)cc1)CC2` gave RORg inh 0%, KinaseGlo FLuc -2% and VP16 counter 9%.
CCCCNC(=O)NS(=O)(=O)c1ccc(CO)cc1 was read as RORg inh -14% and VP16 counter -5%.
Screening Cc1c(Cl)cccc1NC(=O)CSc1nnc(C)n1-c1ccccc1 returned RORg inh 25%, KinaseGlo FLuc -2% and VP16 counter 13%.
`CCCCNC(=S)Nc1cc([N+](=O)[O-])ccc1C` gave RORg inh 11µM*, KinaseGlo FLuc -1% and VP16 counter inconclusive.
Screening Cc1ccc(OCC(=O)N/N=C\c2cn(Cc3ccccc3)c3ccccc23)cc1C returned RORg inh 11µM*, KinaseGlo FLuc 0% and VP16 counter inconclusive.
For COc1ccc(/C=N/NC(=O)c2ccccc2O)cc1CSc1ccccn1 the results were RORg inh 16µM*, KinaseGlo FLuc -1% and VP16 counter inconclusive.
Screening CCc1cc2c(nc1CC)CCN(CC/C(C)=N/O[C@@H](C)CN1CCCc3nc(C)c(C)cc31)C2 returned RORg inh 0%[10 µM] and VP16 counter 6%[10 µM].
Screening CCc1ccc2nc(/N=C(\N)NC(=O)c3ccccc3)nc(C)c2c1 returned RORg inh -2% and VP16 counter 5%.
For CC1CCCC(NC(=O)CCNC(=O)c2ccc([N+](=O)[O-])cc2)C1C (stereo not drawn) the results were RORg inh -3% and VP16 counter 3%.
For Oc1ccc(/C=N/Nc2cc(N3CCCC3)nc(N3CCCC3)n2)cc1 the results were RORg inh 3%, KinaseGlo FLuc 0% and VP16 counter -26%.
`C=C1C(=O)O[C@@H]2[C@H]3O[C@]3(C)CCC=C(C)CC[C@@H]12` gave RORg inh 7.1µM*, KinaseGlo FLuc -6% and VP16 counter inconclusive.
`CCn1c(COc2ccc(Cl)cc2)nnc1SCC(=O)Nc1ccc2c(c1)OCO2` gave RORg inh -7%, KinaseGlo FLuc 1% and VP16 counter -6%.
Cn1c(N)c(-c2nc3cccnc3n2C)sc1=S was read as RORg inh -7%, KinaseGlo FLuc -5% and VP16 counter 4%.
Screening Cc1nc2ccccc2c(=O)n1/N=C/c1ccc2ccccc2c1O returned RORg inh 18% and VP16 counter -4%.
Screening N#CC1=C2SCN(c3ccccc3)CN2C(=O)CC1c1ccccc1Cl (stereo not drawn) returned RORg inh inconclusive, KinaseGlo FLuc -2% and VP16 counter inconclusive.
For COc1ccc(Cl)cc1N(C(=O)c1ccco1)C(C(=O)NC1CCCC1)c1ccncc1 (stereo not drawn) the results were RORg inh 1% and VP16 counter -1%.
COC(=O)CSc1nnc(NC(=O)/C=C\c2ccc3c(c2)OCO3)s1 was read as RORg inh -7%, KinaseGlo FLuc -1% and VP16 counter -1%.
For Cc1ccc(-c2c(C(=O)N/N=C/c3ccc(OC(C)C)cc3)nnn2-c2nonc2N)cc1 the results were RORg inh -98% and VP16 counter inconclusive.
For O=C(NCc1ccccn1)c1cccc(NS(=O)(=O)c2ccccc2F)c1 the results were RORg inh 1%, KinaseGlo FLuc 0% and VP16 counter -1%.
For Cc1cc(C)c2nc(NNC(=O)c3ccc(S(=O)(=O)N4CCCC(C)C4)cc3)sc2c1 (stereo not drawn) the results were RORg inh 0.79µM*, KinaseGlo FLuc 0% and VP16 counter 5µM*.
O=C(N/N=C/c1cc2c(cc1Cl)OCO2)c1ccc2c(c1)OCCO2 was read as RORg inh -3% and VP16 counter 7%.
`O=C(CS(=O)c1ccc(C(F)(F)F)cc1[N+](=O)[O-])Oc1ccccc1` (stereo not drawn) gave RORg inh -15%, KinaseGlo FLuc 7% and VP16 counter 0%.
For COc1ccc(NC(=S)N/N=C2\CC(C)(C)Oc3ccc(OC)cc32)cc1 the results were RORg inh 1.4µM*, KinaseGlo FLuc -1% and VP16 counter 2µM*.
For C/C(=N\NC(=O)c1ccc(Cl)cc1)c1ccccn1 the results were RORg inh 0.028µM* and VP16 counter inconclusive.
Screening CC#CCN1c2ccccc2[C@]23C[C@@H](C(=O)OC)N(S(=O)(=O)c4ccc5c(c4)OCCN5C)C2=NC(C(=O)OC)=C(C(=O)OC)[C@H]13 returned KinaseGlo FLuc -2%[7.66 µM].
`COc1ccc(CNC(=O)Cn2ncn3c(cc4ccccc43)c2=O)cc1` gave RORg inh 0% and VP16 counter 2%.
`Cn1cc(/C=N/NC(=O)c2ccccc2O)c2ccccc21` gave RORg inh 0.56µM* and VP16 counter 0.89µM*.
`O=c1n(-c2ccccc2)c(=O)n(Cc2ccccn2)n1Cc1ccccn1` gave RORg inh -23%, KinaseGlo FLuc 2% and VP16 counter 2%.
